# In the library only some 10% were active in any assay of this set; here they are far more common.
# Pf growth 96h = Primary qHTS for delayed death inhibitors of the malarial parasite plastid, 96 hour incubation. P. falciparum luciferase reporter growth, 96 h. Potency, µM (titrated, usually from 28.7 µM), without a hit: top-dose activity change, negative = inhibition, usual class: inhibitors. 6.9% of 320,000 active. AID 504834, 2011; active = well fitted inhibition curve with a large enough effect; inconclusive = small, poorly fitted or top-dose-only effect, or another doubt; inactive = no such curve, though single readings can be large or run the other way; also: % is scaled to controls: 0 for no effect and ±100 for the full control effect
#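 P. falciparum expressing integrated firefly luciferase grown in erythrocytes (2% hematocrit, 0.05% parasitemia final) with compounds for 96 hours at 37 C, 5% CO2. Growth inhibition read as loss of luminescence after adding luciferase detection reagent.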
# SARS PLpro yeast = qHTS of Yeast-based Assay for SARS-CoV PLP. S. cerevisiae expressing SARS-CoV PLpro, growth rescue. Potency, µM (highest dose often 32.9 µM), inactives show top-dose activity, positive = growth rescue, actives largely listed as activators. 0.19% of 330,000 active; also: 0% is about no effect; nearly all actives have a fitted effect of over 55% in size
# Pf growth 48h = Primary qHTS for delayed death inhibitors of the malarial parasite plastid, 48 hour incubation | Potency, µM (doses to about 28.7 µM), for the others: at the highest dose activity change, negative = inhibition, actives largely listed as inhibitors | AID 504832, 2011 | P. falciparum luciferase growth in erythrocytes, 48 h | 5.9% of 310,000 active; active = well fitted inhibition curve with a large enough effect; inconclusive = small, poorly fitted or top-dose-only effect, or another doubt; inactive = no such curve, though single readings can be large or run the other way; also: % is scaled to controls: 0 for no effect and ±100 for the full control effect
#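 A one-generation exposure of luciferase-tagged malaria parasites in RPMI 1640/Albumax erythrocyte culture, 37 C and 5% CO2. Inhibition is inferred from decreased luminescence after adding detection reagent.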
# NS1 function inh = qHTS Assay for Inhibitors of Influenza NS1 Protein Function | AID 2326, 2010 | Potency, µM (highest dose often 46.1 µM), without a hit: at the top dose activity, positive = more growth | 0.4% of 270,000 active; also: actives are rising curves; nearly all actives have a fitted effect of over 50% in size
#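 OD600 was taken as the measure of yeast growth restored by compound in an NS1-expressing S. cerevisiae strain. Cells had been washed out of glucose medium and diluted 1:100 into galactose -URA medium, pH 6.0.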
# Numbers without * were called inactive; ? = inconclusive; / = no result shown; ! = a repeat was not active; [ ] = another dose, or the depositor's remark. Unless noted, calls follow the shape of the full dose curve. Potency is read from the fitted curve at half-maximal effect.
SMILES,Pf growth 96h,SARS PLpro yeast,Pf growth 48h,NS1 function inh
N#Cc1cc(Oc2cccc3cccnc23)c(-n2nnc3ccccc32)cc1C#N,-2%,-11%,1.9µM*,-132%
O=c1oc2c(CN3CCOCC3)c(O)ccc2c2c1CCC2,?,-2%,-4%,-2%
O=S(=O)(c1ccc(Cl)cc1)N1CCN(c2nc(-c3cccs3)nc3ccccc23)CC1,1.5µM*,12%,3.7µM*,11%
COc1cccc(/C=C(/C(=O)OCC(N)=O)c2ccccc2)c1,13%,-7%,-1%,/
COCCn1c(-c2ccccc2)cnc1SCC(=O)Nc1cccc2ccccc12,13µM*,-18%,-23%,-1%
Cc1cccc2cc(CN(Cc3nnnn3C3CCCCC3)C3CCCC3)c3nnnn3c12,/,-56%,12µM*,12%
C#Cc1ccc([C@H]2C=C(C(=O)OCC=C)O[C@@H](OCC)[C@@H]2CCCO)cc1,?,1%,-21%,2%
C=CCn1c(=N)n(CC(O)COc2ccccc2OC)c2ccccc21 (stereo not drawn),?,8%,/,-3%
Cc1cccc(C(=O)NC(NCc2ccco2)C(Cl)(Cl)Cl)c1 (stereo not drawn),-4%,-7%,-8%,-14%
COCCn1nnnc1C(c1cc2cc(C)ccc2[nH]c1=O)N1CCCCCC1 (stereo not drawn),-16%,2%,10%,-3%
COc1cccc(-c2nnc3n2N=C(C(C)(C)C)CS3)c1,13µM*,3%,?,-96%
CN(C)S(=O)(=O)c1cccc(NC(=S)N/N=C/c2ccc(O)c(O)c2O)c1,10%,11%,4%,18%
O=C1CCCC2=C1C1c3ccccc3C(=O)N1c1ccc(C(=O)c3ccccc3)cc1N2 (stereo not drawn),89%,27%,2.3µM*,8%
Cc1cccc(CN(CC(=O)N/N=C/c2ccco2)S(=O)(=O)c2ccc(Cl)cc2)c1,-21%,-7%,/,20%
O=C1CCN(CCc2ccccc2)CCN1[C@H](COc1ccccc1)Cc1ccccc1,3.3µM*,-5%,?,-45%
CCSc1ccccc1C(=O)Nc1ccc(S(=O)(=O)NC(C)=O)cc1,5%,0%,11%,1%
COc1ccc(/C=C(/NC(=O)c2ccccc2)C(=O)NC2CCS(=O)(=O)C2)cc1 (stereo not drawn),11%,3%,5%,0%
COc1ccc(Cl)cc1NC(=O)CCNS(=O)(=O)c1cccc2nonc12,10µM*,2%,27%,8%
O=C(NCc1cccs1)C1CCCN(c2nc3ccccc3o2)C1 (stereo not drawn),5.2µM*,-14%,?,-36%
O=C(Cc1ccccc1)OCCN1CCOCC1,?,22%,7%,11%
O=C(Nc1ccc(Oc2ccccc2)nc1)C1CCCCN1Cc1cccc(O)c1 (stereo not drawn),5.9µM*,-6%,?,-2%
C=CCN1C(=O)CSC1=Nc1cccc(O)c1,/,-1%,6%,7%
COc1ccc(CC(=O)Nc2sc3c(c2C(N)=O)CCCC3)cc1,-6%,0%,/,5%
CC1CCC(NC(=O)c2nc(Cn3ccc([N+](=O)[O-])n3)no2)CC1 (stereo not drawn),?,0%,21%,5%
CN(Cc1ccccc1)C(=O)c1nc2ccccn2c1CN1CCCC1c1nccs1 (stereo not drawn),?,-2%,6.6µM*,-3%
SMILES,Pf growth 96h,SARS PLpro yeast,Pf growth 48h,NS1 function inh
CC1CC1C(=O)OCC(=O)Nc1cc(S(=O)(=O)N2CCCCC2)ccc1Cl (stereo not drawn),/,-3%,/,/
COCCn1c(C)cc(/C=N/NC(=O)c2cc3ccccc3cc2O)c1C,9.3µM*,-7%,3.7µM*,/
O=C(COc1ccccc1)Nc1cc(S(=O)(=O)N2CCOCC2)ccc1N1CCCC1,?,3%,?,/
CN(C)CCCN(C(=O)c1cc2ccccc2oc1=O)c1nc2ccc(F)cc2s1,-14%,19%,21%,1%
CNC(=O)N(O)C1N(c2ccccc2)C(=S)SC1(C)C (stereo not drawn),2.1µM*,18%,0%,14%
CC(C)(C)OC(=O)N1CCC2(CC1)Oc1ccc(F)cc1C(=O)C21CC(c2cccnc2)=NO1 (stereo not drawn),?,2%,10µM*,0%
CC(=O)Nc1ccc(S(=O)(=O)Oc2ccc(N3C(=O)C4CCCCC4C3=O)cc2)cc1 (stereo not drawn),39%,4%,-1%,-14%
CC1=CC(C)(C)N(C(=O)CSc2nnc(-c3ccc(C)cc3)o2)c2ccc(C)cc21,9.3µM*,-25%,/,-5%
COc1ccc(C2(CNC(=O)/C=C/c3ccco3)CCCC2)cc1OC,?,3%,6.6µM*,-6%
CCc1nc2ccc(C(=O)NCCCN3CCN(c4ccc(F)cc4)CC3)cc2nc1CC,34%,2%,?,1%
CCOC(=O)N1CCN(S(=O)(=O)c2ccc(F)c(C(=O)Nc3ccc(C(C)C)cc3)c2)CC1,?,-8%,?,21%
O=C(NCc1ccc(Cl)cc1)c1cc(S(=O)(=O)N2CCCCC2)c[nH]1,20%,-2%,?,9%
COc1ccc(NC(=O)NCc2ccccn2)cc1OC,3%[5.75 µM],4%,-11%,0%
C=CCN1C(=O)/C(=C/c2ccc(OC(C)=O)c(OCC)c2[N+](=O)[O-])SC1=S,23%,-4%,9.3µM*,-11%
Cc1cc(C)nc(SCCc2cccc[n+]2C)n1,/,/,/,2%
CCOC(=O)N1CCN(CC(=O)Nc2ccc(F)c(F)c2)CC1,17%,1%,16%,/
CC1CCN(c2nc3ccc(C(=O)N4CCN(Cc5ccccc5)CC4)cc3s2)CC1,-17%,-1%,/,0%
CCCc1cc(NC(=O)COC(=O)c2nccnc2N)n(-c2ccccc2)n1,18%,1%,4%,/
CN(Cc1ccc(Cl)cc1)C(=O)CNC(=O)C12CC3CC(CC(C3)C1)C2,10µM*,-1%,9.3µM*,/
CNC(=O)COc1ccc2oc3c(c2c1)CCCC3,24%,1%,17%,-13%
O=C(CN1C(=O)/C(=C\c2cccc(Cl)c2)Oc2ccccc21)N1CCN(c2ccccn2)CC1,9.3µM*,1%,23%,/
CCOC(=O)C[n+]1ccc2c([nH]c3ccccc32)c1C,10µM*,1%,-21%,8%
Brc1ccc(-c2ccc(/C=N/Nc3nc4ccccc4[nH]3)o2)cc1,13µM*,-106%,0.41µM*,?
CCC(C)(C)NC(=O)CN(C(=O)c1ccc(N2CCCC2)nc1)c1ccc(F)cc1,?,-6%,4.1µM*,10%
Cc1cc(OCC(=O)Nc2ccc(S(=O)(=O)N3CCN(C)CC3)cc2)ccc1Br,6.6µM*,12%,12µM*,8%
SMILES,Pf growth 96h,SARS PLpro yeast,Pf growth 48h,NS1 function inh
C=CCN(c1ccccc1)S(=O)(=O)c1ccc2c(c1)N(C(C)=O)CCO2,7%,9%,17%,0%
CCOC(=O)[C@H]1[C@H]2COc3ccc(Cl)cc3[C@@H]2N2C(=O)CN(Cc3ccccc3)C(=O)[C@@]12C,5.9µM*,8.9µM*,?,/
COC(=O)C(C)NC(=O)C1CCCN1C(=O)CNC(=O)OCc1ccccc1 (stereo not drawn),-14%,15%,0%,4%
COC(=O)c1ccc(C(=O)Nc2ccc(N)cc2N)cc1,-9%,-2%,4.1µM*,-1%
CCN1CCS/C1=C\C=C\C1=[N+](CC)CCS1,63%,-11%,0.93µM*,/
COc1ccc(CCNC(=O)Cn2cc(C(F)(F)F)cc(Cl)c2=O)cc1,21%,1%,-2%,15%
Cc1onc(-c2c(Cl)cccc2Cl)c1C(=O)ONC(=O)c1ccccc1,-6%,-1%,174%,2%
